Laboratory results reported in PubChem BioAssay AID1220 (Sanford-Burnham Center for Chemical Genomics, 2008).
Out of some 190,000 compounds screened, about 1,300 (0.68%) were called active. This is one part of a sample in which actives are shown more often than they occur. Unmarked numbers belong to inactive results. Cut-off read from the data, not from the text of the source: active = inhibition above about 50%; inactive = the rest.

What follows are compounds tested against Mannose-6-phosphate isomerase (Homo sapiens) (UniProt P34949) (assay: human PMI inhibitors, high substrate, primary screen, biochemical, fluorescence intensity, high mannose 6-phosphate (AID 1220)). Conditions: recombinant PMI enzyme, coupled fluorescence intensity; at 20 µM; active compounds read high.
Sequence of Mannose-6-phosphate isomerase (Homo sapiens) (P34949 whole entry, looked up): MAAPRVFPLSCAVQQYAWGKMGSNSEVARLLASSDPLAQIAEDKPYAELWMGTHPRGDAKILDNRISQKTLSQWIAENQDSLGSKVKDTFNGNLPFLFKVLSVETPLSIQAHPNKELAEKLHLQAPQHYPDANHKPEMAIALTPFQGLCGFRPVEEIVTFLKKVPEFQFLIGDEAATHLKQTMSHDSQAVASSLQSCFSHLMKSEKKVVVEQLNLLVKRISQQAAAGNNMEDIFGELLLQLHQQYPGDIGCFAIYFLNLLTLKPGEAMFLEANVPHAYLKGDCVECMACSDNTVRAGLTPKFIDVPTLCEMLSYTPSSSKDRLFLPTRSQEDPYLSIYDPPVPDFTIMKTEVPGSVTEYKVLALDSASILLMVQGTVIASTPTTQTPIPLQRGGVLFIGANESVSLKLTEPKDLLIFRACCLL
`COC(=O)c1c(-c2ccccc2)csc1NC(=O)C1CC=CCC1C(=O)O` (centres undefined) gave an inhibition of -0.2%.
`CC(C)(C)C1=CC(=O)C(N2CCOCC2)=CC1=O` was tested, and the inhibition was 65.3% (active).
For `CCc1ccc(NC(=S)N2CCCCCCC2)cc1`, the inhibition was -7.1%.
For `N#Cc1c(N)n(CCNC(=O)c2ccc(Cl)cc2)c2nc3ccccc3nc12`, the inhibition was 16.9%.
With `Cc1cc(O)ccc1N=Cc1c(C(F)(F)F)[nH][nH]c1=O` the inhibition was 62.2% (active).
`CCN1C(=O)/C(=C2/C=CC=CN2C)SC1=S` gave an inhibition of 9.3%.
In the case of `Cc1ccc(NC(=S)NN(C)c2cc(C)nc(C)n2)cc1`, the inhibition is reported as -11%.
For `COc1ccc2[nH]c(=O)c(CN(C(=O)C3CCCO3)c3ccc(C)cc3)cc2c1` (centres undefined), the inhibition was 50% (active).
`CN(C)S(=O)(=O)c1ccc(NC(=S)NC(=O)Cc2ccccc2)cc1` was tested, and the inhibition was -3.1%.
`COc1ccc(C(=O)Nc2nc3ccc(S(C)(=O)=O)cc3s2)cc1OC` was tested, and the inhibition was 7.7%.
With `CCN(CC)c1ccc2ccc(=O)oc2c1` the inhibition was 3.8%.
`CC1CC(C)(C)Nc2ccc(OC(=O)c3ccco3)cc21` (centres undefined) showed an inhibition of 25.5%.
With `O=C(Nc1ccccc1)C1=C[C@@H](c2coc3ccccc3c2=O)C[C@@H](OCCCCO)O1` the inhibition was 10.1%.
In the case of `CCCCn1nnnc1SCC(=O)c1ccc(C)c(C)c1`, the inhibition is reported as 7.7%.
`Cc1ccc2cccc(N)c2n1` was tested, and the inhibition was 56.5% (active).
For `Cc1ccc(N=c2ssnc2Cl)cc1`, the inhibition was 49.8%.
Work on `Cc1cc(C(=O)C(=O)O)c(C)n1-c1ccc(Cl)c(Cl)c1` yielded an inhibition of -3%.
With `Cc1ccc(N=Cc2cc(Cl)cc(Cl)c2O)nc1` the inhibition was 58.6% (active).
`COc1ccccc1-c1nnc(NC(=O)C(C)Sc2nncn2C)s1` (centres undefined) gave an inhibition of -2.2%.
With `ONc1cccnc1-n1nc(C(F)(F)F)cc1C(F)(F)F` the inhibition was 67.9% (active).
In the case of `CC(=O)NNc1cc(N2CCOCC2)nc(N2CCOCC2)n1`, the inhibition is reported as 11.3%.
`O=C(O)c1cccc(NC2=C(Cl)C(=O)c3ccccc3C2=O)c1` showed an inhibition of 39.9%.
Compound `CCCCCCCCCCCCCCCC[n+]1cccc2ccccc21` has an inhibition of -9.4%.
For `CC(C)CC(=O)O/N=C1\C(=O)N(Cc2ccc(Cl)cc2)c2ccc([N+](=O)[O-])cc21`, the inhibition was 22.3%.
With `CCOc1cc(N2CCOCC2)c(OCC)cc1NC(=O)COC(=O)[C@@H]1CCCN1S(=O)(=O)c1ccccc1F` the inhibition was 53% (active).
For `Oc1ccc2ccccc2c1C=Nc1ccc(Cl)cn1`, the inhibition was 75.2% (active).
Work on `COCc1cc(C)nc(SCC(=O)Nc2ccccc2C)c1C#N` yielded an inhibition of -4.7%.
In the case of `O=C(Nc1cccc2ccccc12)N1CCN(c2ccccc2)CC1`, the inhibition is reported as 15.4%.
With `COc1cc2cnncc2cc1OC` the inhibition was -4.8%.
`CCN1/C(=C/c2ccc3ccccc3[n+]2CC)C=Cc2ccccc21` was tested, and the inhibition was 17.7%.
In the case of `CCN(CC)C1=CC2=CC(=C(C#N)C#N)CCC2CC1` (centres undefined), the inhibition is reported as 50.6% (active).
`Cc1ccc(OCC(O)CN2CCN(CC(O)COC(C)C)CC2)c(C(C)(C)C)c1` (centres undefined) gave an inhibition of -2.3%.
For `C/C(=N\NC(=O)CNc1cccc2ccccc12)c1ccc(Br)s1`, the inhibition was 52% (active).
Work on `O=C(c1ccc(Cl)cc1Cl)N1CCC(c2nc3c(nnn3Cc3ccco3)c(=O)[nH]2)CC1` yielded an inhibition of 14.6%.
Work on `c1ccc(N2CCN(Cc3ccnc4ccccc34)CC2)cc1` yielded an inhibition of -101%.
Compound `COc1cccc(=O)c2c(C)n(-c3ccc(C(=O)O)cc3)c(C)c12` has an inhibition of -16.3%.
`CNC[C@H](O)c1ccc(O)c(O)c1` was tested, and the inhibition was 59% (active).
Work on `COc1cccc(C=Nc2ccc3c(c2)OCCO3)c1O` yielded an inhibition of 34.6%.
`Oc1c(C(Nc2ccccn2)c2cccnc2)cc(Cl)c2cccnc12` (centres undefined) showed an inhibition of 43.5%.
`O=C1C2C3C=CC(C3)C2C(=O)N1CNc1ccc(O)cc1` (centres undefined) was tested, and the inhibition was 58.4% (active).
`O=C(Cc1cccs1)Nc1ccc(S(=O)(=O)N2CCCC2)cc1` showed an inhibition of 39.8%.
In the case of `CC(=O)N1C(C)(C)CC(=NOS(=O)(=O)c2ccccc2)CC1(C)C`, the inhibition is reported as -21.1%.
For `COc1ccccc1N1CSC2=C(C#N)C(c3ccc(SC)cc3)CC(=O)N2C1` (centres undefined), the inhibition was 7.1%.
For `O=C(NC(c1ccc(Cl)cc1)c1c(O)ccc2ccccc12)c1ccccc1` (centres undefined), the inhibition was 27.6%.
Work on `c1ccc(-c2csc3ncnc(NCCCN4CCOCC4)c23)cc1` yielded an inhibition of -16.3%.
`O=c1[nH]n(-c2ccccc2)c(=O)c2ccccc12` showed an inhibition of -0.9%.
`NC(=O)C1CCN(C(=O)CSc2nc3ccccc3[nH]2)CC1` showed an inhibition of 2.1%.
`COc1ccc(S(=O)(=O)NCCOc2ccccc2)cc1-n1cnnn1` gave an inhibition of 7.4%.
`CCCc1c(C)c2c(C)[nH]nc2oc1=O` gave an inhibition of 1.7%.
With `CCOC(=O)c1c(C)[nH]c(C)c1C(=O)COC(=O)c1ccc(S(=O)(=O)N(CC)CC)cc1` the inhibition was 4.4%.
For `COc1ccc(NCc2cc3ccccc3[nH]c2=O)cc1`, the inhibition was 59.2% (active).
`Cn1c(-c2ccccc2)cc(=O)c2ccccc21` was tested, and the inhibition was 2%.
Work on `O=C(Nc1nc(-c2ccc(Cl)cc2)cs1)NC1CCCCC1` yielded an inhibition of -7.6%.
`Cc1ccc(-c2nc(N)sc2C)cc1` was tested, and the inhibition was -10.2%.
`CCOc1ccc2[nH]c(=S)[nH]c2c1` showed an inhibition of 20.7%.
Compound `CCn1c(COc2ccccc2)nnc1SCC(=O)Nc1cc(C)ccc1OC` has an inhibition of 8.3%.
`CC(=O)Nc1ccc(C2(O)COc3ccccc3O2)cc1` (centres undefined) gave an inhibition of -2%.
Work on `CC1=CC(=O)C=C(C)C1=NOC(=O)/C=C\c1ccccc1` yielded an inhibition of 22%.
Work on `CC(C)c1ccc(S(=O)(=O)/N=C2/C=CC(=O)c3ccccc32)cc1` yielded an inhibition of 44.1%.
Work on `Cc1cc(N=Cc2cc(Br)ccc2O)no1` yielded an inhibition of -9.4%.
In the case of `Brc1ccc(-c2nc(-c3ccccn3)no2)o1`, the inhibition is reported as -1.3%.
Work on `CCCC(=O)Nc1cc(Cl)ccc1C` yielded an inhibition of -0.2%.
`Oc1c(C=Nc2cccc3cccnc23)sc2ccccc12` was tested, and the inhibition was -3.1%.
Work on `O=C(CNc1ccccc1)N/N=C/c1ccc([N+](=O)[O-])o1` yielded an inhibition of 8%.
Work on `O=C(O)CSCC(=O)Nc1ccc(Cl)cc1C(F)(F)F` yielded an inhibition of -0.6%.
`CC(NC(=O)C1CCCN1C(=O)OCc1ccccc1)c1ccccc1` (centres undefined) was tested, and the inhibition was -0.5%.
`COC(=O)c1ccc(NC(=O)C(=O)c2cccn2C)cc1` was tested, and the inhibition was 52.2% (active).
With `COc1ccccc1OC(C)c1nnc(SCC(=O)Nc2c(C)n(C)n(-c3ccccc3)c2=O)n1-c1ccccc1` (centres undefined) the inhibition was 6.4%.
Compound `Cc1nnc(SCC(=O)c2ccc(C(C)C)cc2)s1` has an inhibition of 7.2%.
`COc1ccc2c(c1)c1ncn(Cc3ccco3)c(=O)c1n2C` gave an inhibition of 0.7%.
Work on `Oc1ccc(-c2csc(-c3c[nH]c4ccccc34)n2)c(O)c1` yielded an inhibition of -4.2%.
`COC(=O)c1ccccc1OCCOCCOc1cccc2ccc(C)nc12` was tested, and the inhibition was 45%.
Compound `O=C(Nc1ccc2c(c1)OCCO2)c1cccc(S(=O)(=O)N2CCCCC2)c1` has an inhibition of 18.2%.
Compound `COc1ccc(CNC(=O)CSc2nnc3c(Cl)cc(C(F)(F)F)cn23)cc1OC` has an inhibition of 12.9%.
For `Cn1cc(S(=O)(=O)CC(=O)Nc2ccc3c(c2)OCO3)c2ccccc21`, the inhibition was 25.7%.
Compound `Cc1cc(C)n(-c2cc(C(=O)O)cc(C(=O)O)c2)n1` has an inhibition of -12.4%.
Work on `CC(C(=O)Nc1ccncc1)(c1ccccc1)c1ccccc1` yielded an inhibition of 10.8%.
With `CS(=O)(=O)c1ccccc1-c1nc(-c2cccc(Cl)c2)no1` the inhibition was 9.9%.
In the case of `C=CCOc1c(Cl)cc(CNc2ccc(N(C)C)cc2)cc1OC`, the inhibition is reported as 54% (active).
`COc1ccc2ccccc2c1C1CC(=O)N2CN(C3CCCCC3)CSC2=C1C#N` (centres undefined) was tested, and the inhibition was 52.1% (active).
Compound `N#Cc1ccsc1NC(=O)CN1CCN(c2ccccc2)CC1` has an inhibition of 7.6%.
For `CCC(NC(C)C)C(O)c1ccc(O)c2[nH]c(=O)ccc12` (centres undefined), the inhibition was 11.5%.
For `Cc1ccsc1C1C(C#N)=C(N)N(N(C)C)C2=C1C(=O)CCC2` (centres undefined), the inhibition was 15.7%.
For `O=c1[nH]snc1N1CCOCC1`, the inhibition was -7.2%.
With `Cc1ccc(O)c(N=Cc2cc(Cc3ccccc3)cc([N+](=O)[O-])c2O)c1` the inhibition was 63.3% (active).
For `OCC(CO)(CO)N=Cc1cc(Br)ccc1O`, the inhibition was 27%.
Compound `C=CCn1c(N)c(C(=O)Nc2ccccc2)c2nc3ccccc3nc21` has an inhibition of 13.4%.
`COc1cc(CN2CCN(C(=O)CC(C)C)CC2)cc(OC)c1OC` showed an inhibition of -4.9%.
With `O=C(CNS(=O)(=O)c1ccccc1F)Nc1ccc(N2CCOCC2)cc1` the inhibition was 1%.
For `COc1ccc2nc(N3CCC(C)CC3)c(C#N)cc2c1`, the inhibition was -5.3%.
`N#CC1=C2SCN(c3ccc(F)cc3)CN2C(=O)CC1c1cccc(F)c1` (centres undefined) showed an inhibition of 14.8%.
In the case of `COC(=O)c1cccc(C(=O)Nc2ccc(F)cc2)n1`, the inhibition is reported as 2.8%.
For `O=C(Oc1c(Cl)cc(Cl)c2cccnc12)c1cccs1`, the inhibition was 1.8%.
With `CCn1cnc2cc(NCc3nc4ccccc4n3C)ccc21` the inhibition was 14.9%.
